Activity score data for 108 compounds are collected here from PubChem BioAssay AID1814 (Broad Institute, 2009).

Out of some 300,000 compounds screened, about 22,000 (7.3%) were called active. About 2% were inconclusive and are not listed. Cut-off read from the data, not from the text of the source: active = activity score below about -60%; inconclusive = mostly about -28% to -61%; inactive = positive scores. The full list was thinned out, with actives kept by preference.

A short description of this test: Activators working through SNCA 5'UTR binding (MLPCN) (AID 1814). The conditions noted are these: alpha-synuclein 5'UTR reporter, activators screen; stronger effect = lower value; tested at 7.5 µM.
Regarding `OCCN1CCN(C(=S)c2ccc(-c3ccccc3)cc2)CC1`, the activity score was 88% (inactive).
For `Cc1cccc(N(CC(=O)Nc2ccc(-c3nc4ccc(C)cc4s3)cc2)S(C)(=O)=O)c1` the value was -159% (active); for `Cc1cc(C)c2nc3nc(C)cc(C)c3c(N)c2c1`, -190% (active); for `COc1ccc(C(=O)Nc2ccccc2C(=O)N/N=C/c2ccccc2OC)cc1`, -124% (active).
For the compound `O=C(Nc1ccccc1)c1ccc(NC(=O)c2cccs2)cc1`, the activity score was -107% (active).
For `CC(=O)c1cc(C#N)c(SCC(=O)Nc2nccs2)nc1C` the value was -110% (active); for `Cc1ccc(-c2nc3ccccc3[nH]2)cc1N`, -122% (active); for `O=C1/C(=C/c2ccc3c(c2)OCO3)CCC/C1=C\c1ccc2c(c1)OCO2`, -83.5% (active).
For `O=C(CSCc1ccccc1)N1CCc2ccccc21` the value was -92.8% (active); for `Cc1c(C(=O)NCC2CCCO2)sc2nc(-c3ccccc3)cn12` (stereo not drawn), -102% (active).
For `O=C1c2ccccc2C(=O)N1CCOc1ccc(F)cc1` the value was -91.2% (active).
`CCCOc1ccc(C(=O)C(CCC(CNCC)C(=O)c2ccc(OCCC)cc2)CNCC)cc1` (stereo not drawn): the activity score was 107% (inactive).
For `CC(C)c1cc(C(=O)N/N=C/C(Br)=C/c2ccccc2)n[nH]1` the value was -105% (active); for `Cc1cccc(C(=O)Nc2ccc3c(c2)C(=O)N(CC(C)C)C3=O)c1`, -149% (active); for `O=c1oc2ccccc2cc1-c1cn(-c2ccccc2)c(=S)[nH]1`, 119% (inactive).
The result for `O=C(COc1ccc([N+](=O)[O-])cc1)Nc1ccc(N2CCCC2)cc1` reads -69.6% (active); that for `O=C(Nc1ccc(Cl)c(Cl)c1)N1CC=C(c2ccccc2)CC1`, -65.8% (active).
The result for `Cc1cc(C(=O)N/N=C\C(Br)=C\c2ccccc2)c(C)o1` reads -124% (active); that for `Cc1ccoc1C(=O)Nc1cccc(Oc2ccccc2)c1`, -137% (active); that for `COc1cccc(C(=O)Nc2ccc(N3CCN(C(=O)c4ccco4)CC3)cc2)c1`, -184% (active).
As for `Oc1c(Br)cccc1/C=N/Nc1c(F)c(F)c(F)c(F)c1F`, the activity score is -72.3% (active).
With `Cn1nnnc1SCC(=O)Nc1nc2ccccc2s1`, the activity score is -151% (active).
The result for `NC(=S)N/N=C/c1coc2cc(Cl)ccc2c1=O` reads -88.7% (active); that for `Nc1nc(-c2sc3nc4c(cc3c2N)CCCC4)nc(N2CCOCC2)n1`, -113% (active); that for `CCOc1ccc2[nH]c3nc(SCC(=O)NC4CCCC4)nnc3c2c1`, -73.1% (active).
For `N/C(=N\OC(=O)CCC1CCCCC1)c1ccccn1` the value was -180% (active); for `COc1ccc2nc(Nc3nc(-c4cc5ccccc5oc4=O)cs3)sc2c1`, -131% (active).
Regarding `O=C(CSc1ccccc1)Nc1ccc(C(=O)Nc2cccc(O)c2)cc1`, the activity score was -104% (active).
For `O=C(NCCCn1ccnc1)c1cc(-c2ccccc2)on1` the value was -632% (active); for `Nc1ccc(C(=O)Nc2ccccc2N)cc1`, -714% (active).
The result for `Cc1cccc(NC(=O)/C=C/c2ccc3c(c2)OCO3)n1` reads -88% (active); that for `COc1ccc(C(=O)Nc2ccc(F)cc2F)cc1`, -88.9% (active); that for `Cc1ccc(C(=O)Nc2ccc(C)c(S(=O)(=O)N(C)C)c2)s1`, -185% (active).
For `O=C(Nc1ccc(Br)cn1)c1ccc([N+](=O)[O-])cc1Cl` the value was -92.4% (active).
Regarding `COc1ccc2[nH]c(=O)c(-c3noc(-c4ccc(F)cc4)n3)cc2c1`, the activity score is -111% (active).
Take `Cc1ccsc1C(=O)OCC(=O)c1cc(C)n(CC2CCCO2)c1C` (stereo not drawn): the activity score was 79.6% (inactive).
For `O=C1c2ccccc2NC(c2ccc(-c3cccc(Cl)c3)o2)N1O` (stereo not drawn) the value was -145% (active); for `CC1CCCC(NC(=O)c2cccc(N3CCCC3=O)c2)C1C` (stereo not drawn), -74.5% (active).
The result for `C=CCN(C(=O)Nc1ccc2oc(C)nc2c1)c1ccccc1` reads -65.8% (active); that for `Cc1ccc(-c2nn(-c3cccc(F)c3)cc2CNCCc2ccncc2)o1`, -74% (active); that for `COc1ccc(-c2csc3nc(-c4ccccc4F)oc(=O)c23)cc1OC`, -63.1% (active).
The result for `O=c1cc(-c2ccccc2)[nH]c2cc(F)ccc12` reads 93.3% (inactive); that for `Nc1nonc1-n1nnc(C(=O)N/N=C/c2cc(Br)ccc2O)c1CSC1=NCCS1`, 94.1% (inactive).
For the compound `Cc1ccc(CSc2nc3[nH]ncc3c(=O)[nH]2)cc1`, the activity score was -78% (active).
For `CC(=O)Nc1cccc(-c2csc(Nc3cccc(C)n3)n2)c1` the value was -234% (active); for `CCOC(=O)c1cnc(Nc2nc3ccccc3o2)nc1CSC(=S)N1CCCCC1`, -133% (active); for `COCCCNC(=S)NC(=O)c1ccccc1`, -88.8% (active).
The result for `O=C(NCCOc1cccnc1)c1ccc(OC2CCN(Cc3ccccn3)CC2)cc1` reads 95.3% (inactive); that for `O=C(CSc1ccccc1)Nc1ccc(NC(=O)c2ccco2)cc1`, -68.2% (active); that for `Cc1ccccc1OCC(=O)Nc1ccc2c(c1)ncn2C`, -256% (active).
The result for `COc1ccc(Cc2nnc(N/N=C/c3ccccc3O)[nH]c2=O)cc1OC` reads 91.4% (inactive).
Turning to `Cc1csc(NC(=O)CSc2nnc(-c3cccnc3)o2)n1`, the activity score was -101% (active).
For `C=CCNC(=O)c1ccc2c3n(nc2c1)-c1ccc(C)cc1CO3`, the activity score was -197% (active).
The result for `CCc1ccccc1OCC(=O)Nc1ccc2c(c1)OCCO2` reads -104% (active); that for `COc1cc(/C=N/n2c(C)n[nH]c2=S)ccc1OCc1ccccc1`, -106% (active).
For `CC(=O)Nc1ccc(-c2nc3ccccc3o2)cc1` the value was -91.4% (active); for `C/C(=N\NC(=O)c1ccc2ccccc2c1)c1cccnc1`, -68.8% (active).
The result for `CN1CCN(c2ccc(NC(=O)c3ccccc3)cc2)CC1` reads -102% (active); that for `Cc1ccc(C(=O)NNC(=O)c2cccs2)cc1`, -65.9% (active).
As to `C=CCn1c(C)cc(C2=NNC(=NCC)SC2)c1C`, the activity score was 105% (inactive).
For `CN1CCN(NC(=O)Nc2ccc(Br)cc2)CC1` the value was -64.9% (active); for `CCCC(=O)N=c1sc2cccc(F)c2n1C`, -76.7% (active).
For `C/C(=N\Nc1ncc(Cl)cc1Cl)c1cccs1` the value was -91.6% (active); for `COc1cc(CN2CCC(C(N)=O)CC2)ccc1OCc1ccccc1`, -111% (active); for `CCOc1cc(/C=C2\SC(N3CCCCC3)=NC2=O)ccc1O`, -75.9% (active).
For the compound `O=S(=O)(c1ccc(Br)cc1)N1CCC(c2nc3ccccc3[nH]2)CC1`, the activity score is 78.3% (inactive).
Consider `O=[N+]([O-])c1ccccc1N/N=C1\CCc2ccccc21`, for which the activity score is -187% (active).
The result for `CCOC(=O)C1C(=O)C=C(c2ccc(OC)cc2)CC1c1ccco1` (stereo not drawn) reads -74.2% (active); that for `S=C(NCCc1ccccc1)NCC1CCCO1` (stereo not drawn), -78.2% (active).
Regarding `CSc1ccccc1NC(=O)c1cc(C2CC2)on1`, the activity score was -116% (active).
The result for `COc1ccc(C(=O)/C=C/c2cccnc2)c(OC)c1` reads -81.3% (active).
For `O=[N+]([O-])c1cc(Br)c(O)c(/C=N/Nc2nc3ccccc3s2)c1` the value was -87.6% (active); for `O=[N+]([O-])c1ccc2c(c1)C(O)n1nc(-c3ccccc3)nc1S2` (stereo not drawn), -63.3% (active); for `Cc1ccc(-c2nc(-c3ccncc3)no2)c(C)c1`, -108% (active).
For `COc1ccc(-c2nc3cc([N+](=O)[O-])ccc3o2)cc1OC`, the activity score is -65.4% (active).
Regarding `Cc1ccc(-c2nc(COC(=O)c3c(C)noc3C)cs2)cc1`, the activity score was -170% (active).
As to `COc1c(C)c2c(c(O)c1C/C=C(\C)CCC(=O)O)C(=O)OC2`, the activity score is 76.6% (inactive).
The result for `Oc1ccc(CNc2ccccc2O)cc1` reads -62.2% (active); that for `O=C(NC1CCCC1)C(=O)c1c[nH]c2ccccc12`, -81.6% (active); that for `Cc1sc(NC(=O)C2=COCCO2)c(C#N)c1C`, -110% (active).
For `CC(=NCc1ccco1)c1c(C(F)(F)F)[nH]n(-c2nc3ccccc3s2)c1=O` the value was -117% (active); for `S=c1[nH]nc(-c2cccnc2)n1/N=C/C(Cl)=C\c1ccccc1`, -177% (active).
For `FC(F)(F)c1ccnc(Oc2ccc(C3=NCCS3)cc2)c1` the value was -169% (active); for `CCc1cc(C(N)=O)c(NC(=O)c2ccc(OC)cc2)s1`, -174% (active).
As to `Cc1noc(C)c1/C=N/Nc1ccc2ccccc2n1`, the activity score was -146% (active).
The result for `CCOc1cc(N2CCOCC2)c(OCC)cc1NC(=O)COc1cccc2cccnc12` reads 88.8% (inactive); that for `O=c1c(-c2ccccc2)coc2cc(O)ccc12`, -128% (active); that for `CCc1ccc(-c2cc(C(=O)NCc3ccco3)c3ccccc3n2)s1`, -123% (active).
For `CCOC(=O)c1nn(-c2cccc(C)c2)cc1C(=O)c1ccccc1`, the activity score is -90.5% (active).
For `COc1cccc(/C=C2\C=C(c3ccc(C)cc3)OC2=O)c1OC(C)=O`, the activity score was -65.8% (active).
For `COc1ccc(Nc2nc(-c3ccccc3)cs2)cc1`, the activity score is -137% (active).
The result for `O=C(OCC(=O)c1cccs1)C1=COCCO1` reads -103% (active).
For `Cc1ccc(NC(=S)N2CCN(c3ncccn3)CC2)cc1C` the value was -84.3% (active).
The result for `O=c1oc2ccccc2cc1-c1csc(Nc2ccc(O)cc2)n1` reads -171% (active).
`Nc1ccc(-c2nnc(-c3ccc(-c4ccccc4)cc3)o2)cc1`: the activity score was -217% (active).
As to `O=C(Nc1ccccc1)c1ccc2nsnc2c1`, the activity score is -119% (active).
The result for `CC(C)Cc1cc(C(=O)Nc2cc(Br)ccc2O)no1` reads -135% (active); that for `Cc1ccc2nc(-c3ccncc3)cc(C(=O)Nc3ccc(OC(F)F)cc3)c2c1`, 67.6% (inactive); that for `COc1ccc(C2CC(c3cccs3)=Nc3ccccc3S2)cc1OC` (stereo not drawn), -90.7% (active).
For `CCOc1ccc(NC(=O)Nc2cc(C)on2)cc1` the value was -128% (active).
Consider `CCc1cc2c(=O)c(-c3ccon3)c(N)oc2cc1OC`, for which the activity score was -160% (active).
For `Cc1ccsc1C(=O)N/N=C/c1ccc([N+](=O)[O-])cc1` the value was -154% (active); for `CCN1/C(=C/C(=S)Nc2ccccc2)Sc2ccccc21`, -111% (active); for `CCN1CCN(c2cc3nc(C)n(Cc4ccccc4)c(=O)c3cc2NC(=O)c2ccccc2F)CC1`, 65.1% (inactive).
The result for `Cc1ccc(OCC(=O)Nc2ccc(-c3nc4ncccc4o3)cc2)cc1` reads -85.6% (active).
For `Cc1cc(/C=C2/SC(=O)N(CC(=O)OC(C)C)C2=O)c(C)n1C` the value was -159% (active); for `Nc1ccc(N=Nc2ccccc2Cl)c(N)n1`, -165% (active); for `Cc1ccc(NC(=O)c2ccc(Oc3ncccn3)cc2)cc1`, -124% (active).
